In the library only some 7.3% were active in any assay of this set; here they are far more common.
Rab9 prom act: activators of Rab9 promoter. Huh7 Rab9 promoter-luciferase reporter, luminescence, 24 h. Potency, µM (titrated, usually from 9.22 µM), for the others: top-dose activation, negative = inhibition, usual class: activators. 2.8% of 320,000 active. AID 485297; note: % of control where 0% means no effect; nearly all actives have a fitted effect of over 60% in size
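Huh7 reporter line, Rab9 promoter upstream of luciferase. Compound exposure 24 h at 37 °C in reduced-serum medium with 10% FBS. Read-out: luminescence.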
Luc counter: Kinase-Glo luciferase inhibition (counter-screen) | Q27757 | Kinase-Glo luciferase, ATP luminescence, 8 min | Potency, µM (top dose mostly 38.3 µM), for the others: at the highest dose activity change, negative = inhibition, most hits filed as inhibitors | 0.28% of 200,000 active | AID 1379; note: % is set by controls: 0 for no effect and ±100 for the full control effect; nearly all actives have a fitted effect of over 60% in size
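Recombinant Kinase-Glo luciferase, 10 uM ATP (linear range), luciferin; imidazole pH 7.2 / KCl / MgCl2 / Tween / BSA buffer; 8 min RT; luminescence.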
SMN2 splice enh: enhancers of SMN2 splice variant expression | HEK293 SMN2-luciferase splicing reporter, luminescence, 30-36 h | Potency, µM (top dose mostly 46.1 µM), for the others: top-dose activity change, positive = activation, usual class: activators | 2.8% of 210,000 active; note: % of control where 0% means no effect; nearly all actives have a fitted effect of over 55% in size
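qHTS luciferase splicing reporter: luminescence rises when SMN2 exon 7 is included in transfected HEK293 cells. Compound exposure lasted 30-36 h at 37C, with 4.5 mM final sodium butyrate as control, followed by a ONE-Glo read.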
FLuc counter: firefly luciferase modulation, counter-screen for miR-21 project | purified FLuc, Km substrates, luminescence inhibition | Potency, µM (titrated, usually from 57.5 µM), without a hit: at the highest dose activity change, negative = inhibition, usual class: inhibitors | 6.9% of 360,000 active | AID 588342;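 note: plate controls were vehicle for no effect and reference inhibitor for full effect; nearly all actives have a fitted effect of over 55% in size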
Target sequence (P08659 whole entry, looked up): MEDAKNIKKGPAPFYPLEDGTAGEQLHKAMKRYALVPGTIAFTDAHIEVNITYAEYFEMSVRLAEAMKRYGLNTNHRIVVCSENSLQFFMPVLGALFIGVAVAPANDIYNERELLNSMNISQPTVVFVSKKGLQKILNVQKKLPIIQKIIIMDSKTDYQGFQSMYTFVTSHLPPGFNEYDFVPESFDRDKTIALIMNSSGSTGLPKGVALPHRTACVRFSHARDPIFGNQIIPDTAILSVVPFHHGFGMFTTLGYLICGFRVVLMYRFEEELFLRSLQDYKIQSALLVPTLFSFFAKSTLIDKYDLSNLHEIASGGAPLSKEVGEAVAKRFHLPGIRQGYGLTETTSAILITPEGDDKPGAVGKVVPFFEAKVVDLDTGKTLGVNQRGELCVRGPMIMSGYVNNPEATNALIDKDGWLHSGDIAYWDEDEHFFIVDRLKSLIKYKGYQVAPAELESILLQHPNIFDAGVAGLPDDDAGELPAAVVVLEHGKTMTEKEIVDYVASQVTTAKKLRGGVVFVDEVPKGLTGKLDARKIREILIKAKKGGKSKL
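Biochemical qHTS of compounds, final roughly 60 µM downward over six points, against 10 nM purified firefly luciferase using Km concentrations of substrates (10 uM D-luciferin, 10 uM ATP) in Tris acetate pH 7.5 buffer; luminescence output.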
ELG1 genotox: inducers of genotoxicity in HEK293T ELG1-luciferase cells. HEK293T ELG1-luciferase reporter, luminescence, 16 h. Potency, µM (titrated, usually from 46 µM), for inactives: at the highest dose activity change, positive = activation, hits mostly activators. 1.3% of 330,000 active. AID 504466; note: % of control where 0% means no effect; nearly all actives have a fitted effect of over 60% in size
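Cells (2,000/well) expressing the ELG1-luciferase fusion are dosed by pin tool and kept 16 hr at 37 °C, 5% CO2. Signal comes from ONE-Glo luciferase reagent after 30 min at room temperature.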
NPC1 promoter act: activates the NPC1 promoter; Huh7 NPC1 promoter luciferase reporter, 24 h; Potency, µM (titrated, usually from 9.22 µM), for the others: top-dose activation, hits mostly activators; 2.4% of 320,000 active; AID 485313; note: % of control where 0% means no effect; nearly all actives have a fitted effect of over 60% in size
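Stable NPC1-promoter luciferase Huh7 line; cpd (DMSO) 24 h, 37 °C, 5% CO2; Amplite luciferase reagent 10 min RT; luminescence readout. qHTS format.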
The depositor's hits bear a star; ? = inconclusive; · = no result given; [ ] = dose if it differs, or a comment. Calls come from the whole dose curve; as a rule, active = well fitted curve in the direction sought with a large enough effect; inconclusive = small, poorly fitted or top-dose-only effect, or another doubt; inactive = no such curve, though single readings can be large; an effect the other way counts as inactive or inconclusive. Potency is the fitted concentration of half-maximal effect.

SMILES	Rab9 prom act	Luc counter	SMN2 splice enh	FLuc counter	ELG1 genotox	NPC1 promoter act
O=C(c1cccc(Cl)c1)n1nc(-c2cccnc2)nc1NCc1ccccc1	·	·	7.9%	-7.0%	·	·
O=C(NC1CCCCC1)c1cccc(OCc2ccccc2)c1	2.5%	·	·	0.7%	-5.0%	-1.9%
Nc1c(Cl)ncnc1N/N=C/c1ccc(O)cc1	20.0%	·	·	13.5µM*	?	-3.3%
Cc1ccsc1/C=N/N=C/c1sccc1C	1.58µM*	·	·	1.07µM*	?	3.98µM*
O=C(NNC(=S)Nc1ccccc1)c1ccc2ncccc2c1	?	1.1%	14.1%	?	5.3%	7.0%
COc1c(O)ccc(/C=C(\C#N)c2nc3ccccc3[nH]2)c1[N+](=O)[O-]	12.2%	-2.0%	18.4%	26.9µM*	1.0%	6.1%
CCOC(=O)N1CCN(C(=O)c2noc3c2COc2ccccc2-3)CC1	?	·	·	13.5µM*	?	?
O=C(NCSc1ccccc1)c1ccccc1	1.41µM*	·	·	10.7µM*	?	2.51µM*
COc1ccc(OC)c(-c2csc(NC(=O)C3=COCCO3)n2)c1	-0.1%	·	·	10.7µM*	-3.8%	0.5%
Cc1ccccc1CN1C(=O)c2ccccc2Sc2ccc(C(=O)NCCc3ccccc3)cc21	·	·	·	-4.5%	·	·
CCOC(=O)c1cn2nc(Oc3ccccc3)ccc2n1	2.82µM*	·	·	15.1µM*	?	2.24µM*
O=C1c2ccccc2C(=O)C1c1ccnc2ccccc12	0.631µM*	-24.2%	0.398µM*	0.151µM*	?	3.55µM*
O=C1c2ccccc2C(=O)C1c1nccc2ccccc12	1.26µM*	8.91µM*	0.631µM*	0.151µM*	0.082µM*	3.16µM*
CN1c2ccc(Cl)cc2-c2nc(SCC(=O)NCc3ccccc3)ncc2S1(=O)=O	·	·	·	0.8%	·	·
COc1ccc(C(=O)Nc2cc(OC)ccc2OC)cc1	17.2%	-5.7%	-1.6%	23.9µM*	3.0%	-1.8%
Cc1cc(Cl)ccc1NC(=O)CN1C(=O)COc2ccc(S(=O)(=O)Nc3ccccc3)cc21	·	·	·	-1.6%	·	·
Cc1ccc(NC(=O)C(NCc2ccccn2)c2ccccc2)cc1 (configuration not stated)	2.4%	-2.3%	-13.2%	16.9µM*	20.3%	3.4%
COc1ccc(-c2cc3ccccc3oc2=O)cc1NC(=O)c1cccnc1	6.7%	2.5%	-5.3%	10.7µM*	-3.6%	-5.9%
CCc1ccc(Sc2cc(C(=O)NCCCN3CCC(C)CC3)c3ccccc3n2)cc1	·	·	·	0.0%	·	·
C=CCn1c(/N=C/c2ccc(N(C)C)cc2)nc2ccccc21	8.8%	·	·	0.135µM*	-0.4%	0.0%
Cc1ccc(Cn2ccc(NC(=O)c3cc(-c4ccc(F)cc4)on3)n2)cc1	-4.7%	-0.7%	-25.6%	-2.3%	8.1%	1.5%
COc1ccc(-c2cc3nc(C)c(CCC(=O)NC(C)c4ccccc4)c(C)n3n2)c(OC)c1 (configuration not stated)	·	·	-5.3%	-8.9%	·	·
Cc1cccc(Oc2ccc(N)cc2)c1	14.5%	-2.7%	3.3%	-14.9%	?	0.6%
O=C(Nc1ccccn1)c1ccc(S(=O)(=O)N2CCCCC2)cc1	?	·	·	13.5µM*	9.2µM*	?
COc1ccc(-c2cccc(-c3cc(=O)oc4cc(OC)cc(OC)c34)c2)cc1	·	·	·	·	13.6%	·
SMILES	Rab9 prom act	Luc counter	SMN2 splice enh	FLuc counter	ELG1 genotox	NPC1 promoter act
COc1ccc(OC)c(-c2csc(NC(=O)c3ccc(OCC4CCCO4)cc3)n2)c1 (configuration not stated)	-25.2%	-0.7%	-25.3%	1.51µM*	-4.2%	-3.9%
O=C(Nc1ccc2c(c1)ncn2C1CCCCC1)c1ccco1	3.55µM*	-4.1%	22.6%	13.5µM*	?	?
Cc1cccc(C(=O)Nc2cccc3cccnc23)c1	3.16µM*	·	·	21.3µM*	14.4%	3.98µM*
OCc1cnc(SCc2cccc(F)c2)n1Cc1ccc(F)cc1	·	·	·	4.1%	·	·
CCOC(=O)c1sc(NC(=O)c2c(-c3ccccc3)c(-c3ccccc3)nn(C)c2=O)nc1C	·	·	-10.7%	?	·	·
COc1cc(OC)cc(-c2nc3n(n2)C(c2ccccc2F)C(C(=O)Nc2cccnc2)=C(C)N3)c1 (configuration not stated)	·	·	-2.3%	-14.9%	·	·
O=C(OCc1nnc(-c2ccc(Cl)cc2)o1)c1ccncc1	-3.1%	-8.6%	-1.2%	?	-2.4%	8.4%
Cc1cc(Cl)cc2c(N=Nc3ccccc3C(=O)O)c(O)[nH]c12	?	·	·	12µM*	2.5%	?
Cc1ccc(CNC(=O)C(=O)NCC(c2ccc3c(c2)OCO3)N2CCOCC2)cc1 (configuration not stated)	·	·	·	2.6%	·	·
Cc1ccc(-c2nnc(SCC(=O)Nc3ccc4c(c3)oc3ccccc34)n2C)c(Cl)c1	2.9%	-2.2%	-83.3%	9.53µM*	0.0%	8.2%
COc1ccc(NC(=O)c2ccccc2SC)c(OC)c1	-5.7%	1.2%	-1.2%	-13.3%	2.1%	-6.4%
Cc1c(C(=O)Oc2cccc3ccccc23)cnn1-c1ccccc1	?	-6.1%	?	9.53µM*	8.91µM*	21.8%
CCN1CCC(N2CCN(c3ccc(F)cc3)CC2)CC1	-4.9%	·	·	5.8%	-2.0%	-2.1%
O=C(NCc1ccc2c(c1)CCN2C(=O)c1ccccc1)c1ccco1	·	·	·	-15.3%	·	·
COc1ccccc1/C=C/C(=O)c1ccccc1	?	·	·	1.9µM*	?	?
Cc1ccc(C)c(N2CCN(C(=O)c3c(C)oc4nc(C)nc(N5CCOCC5)c34)CC2)c1	·	·	·	-5.2%	·	·
O=C(CCl)Nc1ccc2c(c1)OCO2	-9.5%	-0.4%	-59.0%	-7.4%	-10.0%	-9.5%
Cc1cccc(N2CCc3c2nc2ccc(Br)cc2c3N)c1	2.8%	-2.0%	-9.1%	8.49µM*	-5.5%	-0.8%
CCOC(=O)c1sc2ccccc2c1S(=O)(=O)N1CCN(c2cccc(C)c2C)CC1	·	·	·	-0.2%	·	·
Nc1nc2ccccc2n1C(=O)c1cccs1	0.794µM*	?	11.2µM*	2.69µM*	?	?
COCc1cc(C)nc(SCC(=O)Nc2nc(C)cs2)c1C#N	0.708µM*	·	·	12µM*	?	0.631µM*
Nc1nn2cc(-c3ccccc3)nc2c2ccccc12	3.16µM*	?	4.47µM*	1.9µM*	5.17µM*	?
COc1cccc(OCc2nc3ccccc3n2C)c1	·	·	15.8µM*	10.7µM*	·	·
CCc1ccc(/C=C(/C#N)c2nc(-c3ccc(C)cc3)cs2)cc1	·	·	6.8%	0.5%	·	·

Screening results from PubChem BioAssay.
